The results in this text go back to article PMC8384837, “Expanding the binding specificity for RNA recognition by a PUF domain”.

Holding throughout (experiment): yeast three-hybrid, YBZ-1, SC-Leu-His + 0.5 mM 3-AT, 4 days
Details in all cases: tags: N-Gal4 AD-HA kept; label: inside an RPR1-promoter hybrid RNA with tandem MS2 sites; ssRNA

In assay [1] the target is PUM1 PUF domain R5-EAE (Homo sapiens, UniProt Q14671 828-1176, C1007E;R1008A;Q1011E). In a few lines:
(§1)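 The interaction score is the log change in how often each variant appears, from input to selection. Frequencies came from PCR-amplified, Illumina-sequenced repeat regions of Pumilio-1 PUF domain libraries grown in strain YBZ-1 (LexA–MS2 coat fusion, HIS3 reporter) alongside matching RNA elements. Input plates were SC-Leu and selection plates were SC-Leu-His + 0.5 mM 3-AT, each for four days, and the log2 calculation used a pseudocount of 1 where a variant was absent.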

Assay [2] addresses PUM1 PUF domain R5-WHY (Homo sapiens, UniProt Q14671 828-1176, C1007W;R1008H;Q1011Y). The essentials:
as §1

Assay [3] has as its target PUM1 PUF domain R1-RTS (Homo sapiens, UniProt Q14671 828-1176, S863R;R864T;Q867S). In a few lines:
as §1

Assay [4] addresses PUM1 PUF domain R4-ANC (Homo sapiens, UniProt Q14671 828-1176, N971A;H972N;Q975C). The essentials: as §1
In assay [5] the target is PUM1 PUF domain R4-CMC (Homo sapiens, UniProt Q14671 828-1176, N971C;H972M;Q975C). In a few lines:
as §1

The target of assay [6] is PUM1 PUF domain R7-KWK (Homo sapiens, UniProt Q14671 828-1176, S1079K;N1080W;E1083K). In a few lines: as §1
Assay [7] has as its target PUM1 PUF domain R1-KVI (Homo sapiens, UniProt Q14671 828-1176, S863K;R864V;Q867I). In a few lines:
as §1

The target of assay [8] is PUM1 PUF domain R3-SRT (Homo sapiens, UniProt Q14671 828-1176, C935S;Q939T). The essentials:
as §1

Assay [9] has as its target PUM1 PUF domain R3-RSW (Homo sapiens, UniProt Q14671 828-1176, C935R;R936S;Q939W). The essentials:
as §1

The target of assay [10] is PUM1 PUF domain R3-TFG (Homo sapiens, UniProt Q14671 828-1176, C935T;R936F;Q939G). In a few lines:
as §1

Assay [11] deals with PUM1 PUF domain R2-LFS (Homo sapiens, UniProt Q14671 828-1176, N899L;Y900F;Q903S). The essentials: as §1
The target in assay [12] is PUM1 PUF domain R2-AYW (Homo sapiens, UniProt Q14671 828-1176, N899A;Q903W). In a few lines:
as §1

Sequence of PUM1 PUF domain R4-CMC (Q14671 828-1176 N971C/H972M/Q975C): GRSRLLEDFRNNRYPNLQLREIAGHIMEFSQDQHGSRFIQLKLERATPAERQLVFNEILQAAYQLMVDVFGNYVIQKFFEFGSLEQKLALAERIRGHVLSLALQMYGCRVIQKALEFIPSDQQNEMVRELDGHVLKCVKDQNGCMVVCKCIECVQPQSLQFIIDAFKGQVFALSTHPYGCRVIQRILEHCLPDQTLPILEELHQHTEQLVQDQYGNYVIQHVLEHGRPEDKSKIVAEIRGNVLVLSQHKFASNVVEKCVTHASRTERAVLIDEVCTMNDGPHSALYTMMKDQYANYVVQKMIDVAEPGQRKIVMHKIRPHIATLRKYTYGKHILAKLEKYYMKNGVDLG
Sequence of PUM1 PUF domain R4-ANC (Q14671 828-1176 N971A/H972N/Q975C): as the sequence (Q14671 828-1176 N971C/H972M/Q975C) above, with C144A, M145N counted along it
Sequence of PUM1 PUF domain R1-KVI (Q14671 828-1176 S863K/R864V/Q867I): as the sequence (Q14671 828-1176 N971C/H972M/Q975C) above, with S36K, R37V, Q40I, C144N, M145H, C148Q counted along it

As for “GGCUAGAACUAGUGGAUCCCCCGGCGCCCGGCGGCUCGAGCCCGGGUAAGUGUGAAUAGUCUGCAUGCCGCCGGGCGCCAUGCCUGCAGGUCGACUCUAGAAAACAUG”, the values for the binding signal in [1] and in assay [2] were 3.11 log2 enrichment (interaction score) and 5.78 log2 enrichment (interaction score), respectively.
For “GGCUAGAACUAGUGGAUCCCCCGGCGCCCGGCGGCUCGAGCCCGGGUAAGUGUAAAUCGUCUGCAUGCCGCCGGGCGCCAUGCCUGCAGGUCGACUCUAGAAAACAUG”, in assay [3], the binding signal was 4.45 log2 enrichment (interaction score).
Turning to “GGCUAGAACUAGUGGAUCCCCCGGCGCCCGGCGGCUCGAGCCCGGGUAAGUGUACAUAGUCUGCAUGCCGCCGGGCGCCAUGCCUGCAGGUCGACUCUAGAAAACAUG”, the results for the binding signal in [4] and in assay [5] were 2.65 log2 enrichment (interaction score) and 2.87 log2 enrichment (interaction score), respectively.
For “GGCUAGAACUAGUGGAUCCCCCGGCGCCCGGCGGCUCGAGCCCGGGUAAGUAUAAAUAGUCUGCAUGCCGCCGGGCGCCAUGCCUGCAGGUCGACUCUAGAAAACAUG”, the binding signal in assay [6] is 2.56 log2 enrichment (interaction score).
With “GGCUAGAACUAGUGGAUCCCCCGGCGCCCGGCGGCUCGAGCCCGGGUAAGUGUAUAUAGUCUGCAUGCCGCCGGGCGCCAUGCCUGCAGGUCGACUCUAGAAAACAUG”, the figures for the binding signal in assay [4] and in assay [5] were 4.27 log2 enrichment (interaction score) and 5.2 log2 enrichment (interaction score), respectively.
On to “GGCUAGAACUAGUGGAUCCCCCGGCGCCCGGCGGCUCGAGCCCGGGUAAGUGUAAAUUGUCUGCAUGCCGCCGGGCGCCAUGCCUGCAGGUCGACUCUAGAAAACAUG”, for which the binding signal in assay [3] was 4.22 log2 enrichment (interaction score); in assay [7], 4.79 log2 enrichment (interaction score).
Consider “GGCUAGAACUAGUGGAUCCCCCGGCGCCCGGCGGCUCGAGCCCGGGUAAGUGUAAGUAGUCUGCAUGCCGCCGGGCGCCAUGCCUGCAGGUCGACUCUAGAAAACAUG”, for which the values for the binding signal in [8], in assay [9] and in [10] were 4.32 log2 enrichment (interaction score), 0.87 log2 enrichment (interaction score) and 2.15 log2 enrichment (interaction score), respectively.
For “GGCUAGAACUAGUGGAUCCCCCGGCGCCCGGCGGCUCGAGCCCGGGUAAGUGUAAAAAGUCUGCAUGCCGCCGGGCGCCAUGCCUGCAGGUCGACUCUAGAAAACAUG”, the binding signal in [11] was 3.97 log2 enrichment (interaction score); in assay [12], 3.05 log2 enrichment (interaction score).
